Data taken from the supplement of paper PMC10849652.
About 8,800 targets were measured; listed, in parts, are those with a hit and a random draw of the rest. About 0.5% of all pairs of compound and target were hits. Values without a mark were called inactive.

Tests used:
Assay in all cases: log2 fold change, soluble protein after heating vs DMSO (PISA); higher = thermal stabilisation; K562 lysate, 10 uM; active = over 0.2 and 3.5 SD of the protein, either way, in both replicates (recomputed)
ibrutinib = compound: C=CC(=O)N1CCC[C@@H](n2nc(-c3ccc(Oc4ccccc4)cc3)c3c(N)ncnc32)C1 [ibrutinib]
In short: (§1)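 K562 pellets were dounce-homogenised in PBS pH 7.4 containing 1 mM MgCl2, and the crude extract, at 1 mg/mL protein, was exposed to 10 μM compound for 30 min. Aliquots were heated for 3 min across 48°C-58°C, pooled, brought to 0.5% NP-40 at 4°C and spun at 21,000xg for 90 min, with the supernatant taken as soluble protein. TMTpro 16plex LC-MS/MS with equalised channel sums quantified that protein. Values are log-two fold changes in thermal stability relative to solvent controls, taken from duplicates.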

[1] = compound: CC(=O)c1cnc2ccc(-c3cc(Cl)c(O)c(Cl)c3)nc2c1N[C@H]1CC[C@H](CN(C)C)CC1
In short: as §1

ralimetinib = compound: CC(C)(C)Cn1c(N)nc2ccc(-c3[nH]c(C(C)(C)C)nc3-c3ccc(F)cc3)nc21 [ralimetinib]
In short: as §1

[2] = compound: CC(C)(O)CC(=O)NCCn1ccc2ncnc(Nc3ccc(Oc4cccc(C(F)(F)F)c4)c(Cl)c3)c21
In short: as §1

[3] = compound: CC(C)C1=C2N=C(C=C(N2N=C1)NCC3=CC=CC=C3)NCCCCCCN
In short: as §1

[4] = compound: CC1=C(C(CC(=O)N1)C2=CC=C(C=C2)C(F)(F)F)C(=O)NC3=C(C=C4C(=C3)C=NN4)F
In short: as §1

[5] = compound: CC1=C(C2=C(C=C1)C(=O)C3=CC=CC=C3N2CCCN)C
In short: as §1

[6] = compound: CC1=C(C=C(C=C1)NC(=O)C2=CC(=CC=C2)C(C)(C)C#N)NC3=CC4=C(C=C3)N=CN(C4=O)C
In short: as §1

[7] = compound: CC1=C(C=C(C=C1)NC(=O)C2=CC(=CC=C2)N(C)C)NC(=O)C3=CC=C(C=C3)O
In short: as §1

[8] = compound: CC1=CC=C(C=C1)SC2=C3C=C(SC3=CN=C2)C(=O)N
In short: as §1

vemurafenib = compound: CCCS(=O)(=O)Nc1ccc(F)c(C(=O)c2c[nH]c3ncc(-c4ccc(Cl)cc4)cc23)c1F [vemurafenib]
In short: as §1

[9] = compound: CCCS(=O)(=O)Nc1ccc(F)c(C(=O)c2c[nH]c3ncc(Cl)cc23)c1F
In short: as §1

barasertib = compound: CCN(CCCOc1ccc2c(Nc3cc(CC(=O)Nc4cccc(F)c4)[nH]n3)ncnc2c1)CCOP(=O)(O)O [barasertib]
In short: as §1

[10] = compound: CC[C@@H]1C(=O)N(C)c2cnc(Nc3ccc(C(=O)NC4CCN(C)CC4)cc3OC)nc2N1C1CCCC1
In short: as §1

volasertib = compound: CC[C@@H]1C(=O)N(C)c2cnc(Nc3ccc(C(=O)N[C@H]4CC[C@H](N5CCN(CC6CC6)CC5)CC4)cc3OC)nc2N1C(C)C [volasertib]
In short: as §1

[11] = compound: CCn1c(C(=O)N(C2CC2)C2CC2)cc2c3c(ncn3C)c(Nc3cc(C)n(C)n3)nc21
In short: as §1

[12] = compound: CCn1cc(-c2ccnc3[nH]c(-c4cccc(CN(C)C)c4)cc23)c(-c2ccc(NC(=O)N(C)C)cc2)n1
In short: as §1

[13] = compound: CN1CCC(CNc2ccc3ncc(-c4cccc(OC(F)(F)F)c4)n3n2)CC1
In short: as §1

saracatinib = compound: CN1CCN(CCOc2cc(OC3CCOCC3)c3c(Nc4c(Cl)ccc5c4OCO5)ncnc3c2)CC1 [saracatinib]
In short: as §1

sotrastaurin = compound: CN1CCN(c2nc(C3=C(c4c[nH]c5ccccc45)C(=O)NC3=O)c3ccccc3n2)CC1 [sotrastaurin]
In short: as §1

UniProt Q7Z4S6, sequence (Q7Z4S6 whole entry, looked up): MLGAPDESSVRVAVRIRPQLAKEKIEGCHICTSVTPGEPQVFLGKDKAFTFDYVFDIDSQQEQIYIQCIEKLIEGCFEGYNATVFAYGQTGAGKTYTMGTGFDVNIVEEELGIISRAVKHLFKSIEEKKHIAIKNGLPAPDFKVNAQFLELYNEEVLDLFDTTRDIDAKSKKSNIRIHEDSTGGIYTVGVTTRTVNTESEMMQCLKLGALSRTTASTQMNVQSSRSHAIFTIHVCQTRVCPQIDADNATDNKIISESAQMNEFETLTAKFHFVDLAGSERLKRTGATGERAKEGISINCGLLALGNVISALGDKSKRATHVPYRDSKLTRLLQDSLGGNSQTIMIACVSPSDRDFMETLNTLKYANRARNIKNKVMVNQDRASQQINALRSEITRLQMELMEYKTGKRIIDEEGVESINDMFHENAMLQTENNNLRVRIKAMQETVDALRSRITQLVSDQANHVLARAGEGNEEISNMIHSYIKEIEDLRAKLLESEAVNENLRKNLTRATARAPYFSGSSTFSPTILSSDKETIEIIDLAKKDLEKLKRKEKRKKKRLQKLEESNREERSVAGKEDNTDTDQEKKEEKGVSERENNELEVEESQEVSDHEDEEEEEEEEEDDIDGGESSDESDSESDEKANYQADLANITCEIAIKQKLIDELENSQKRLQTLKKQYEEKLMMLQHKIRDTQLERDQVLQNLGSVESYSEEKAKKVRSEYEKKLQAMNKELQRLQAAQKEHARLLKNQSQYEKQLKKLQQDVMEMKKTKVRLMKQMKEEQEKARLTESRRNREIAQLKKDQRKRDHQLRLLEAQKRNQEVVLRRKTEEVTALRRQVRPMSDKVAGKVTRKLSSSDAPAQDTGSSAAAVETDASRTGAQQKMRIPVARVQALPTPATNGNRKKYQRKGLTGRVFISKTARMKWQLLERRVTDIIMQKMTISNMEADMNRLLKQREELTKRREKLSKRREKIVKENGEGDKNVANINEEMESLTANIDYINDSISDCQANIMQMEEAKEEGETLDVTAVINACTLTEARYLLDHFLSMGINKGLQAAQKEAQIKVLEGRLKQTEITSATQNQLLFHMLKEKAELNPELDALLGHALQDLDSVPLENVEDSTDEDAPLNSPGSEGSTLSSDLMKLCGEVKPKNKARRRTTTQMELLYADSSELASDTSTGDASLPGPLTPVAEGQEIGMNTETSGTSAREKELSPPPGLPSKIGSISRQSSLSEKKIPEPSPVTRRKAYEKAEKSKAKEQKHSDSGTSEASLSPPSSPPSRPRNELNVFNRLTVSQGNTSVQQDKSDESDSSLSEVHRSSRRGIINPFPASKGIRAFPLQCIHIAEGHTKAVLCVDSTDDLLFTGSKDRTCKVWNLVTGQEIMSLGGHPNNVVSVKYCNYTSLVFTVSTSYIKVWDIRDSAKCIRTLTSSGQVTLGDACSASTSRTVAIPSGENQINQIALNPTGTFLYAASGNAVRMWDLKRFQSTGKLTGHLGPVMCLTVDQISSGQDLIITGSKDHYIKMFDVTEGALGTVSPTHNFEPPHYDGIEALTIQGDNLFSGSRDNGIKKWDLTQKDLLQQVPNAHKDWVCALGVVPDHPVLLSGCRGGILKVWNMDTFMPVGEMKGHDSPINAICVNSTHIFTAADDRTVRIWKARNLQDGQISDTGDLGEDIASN
UniProt P27448, sequence (P27448 whole entry, looked up): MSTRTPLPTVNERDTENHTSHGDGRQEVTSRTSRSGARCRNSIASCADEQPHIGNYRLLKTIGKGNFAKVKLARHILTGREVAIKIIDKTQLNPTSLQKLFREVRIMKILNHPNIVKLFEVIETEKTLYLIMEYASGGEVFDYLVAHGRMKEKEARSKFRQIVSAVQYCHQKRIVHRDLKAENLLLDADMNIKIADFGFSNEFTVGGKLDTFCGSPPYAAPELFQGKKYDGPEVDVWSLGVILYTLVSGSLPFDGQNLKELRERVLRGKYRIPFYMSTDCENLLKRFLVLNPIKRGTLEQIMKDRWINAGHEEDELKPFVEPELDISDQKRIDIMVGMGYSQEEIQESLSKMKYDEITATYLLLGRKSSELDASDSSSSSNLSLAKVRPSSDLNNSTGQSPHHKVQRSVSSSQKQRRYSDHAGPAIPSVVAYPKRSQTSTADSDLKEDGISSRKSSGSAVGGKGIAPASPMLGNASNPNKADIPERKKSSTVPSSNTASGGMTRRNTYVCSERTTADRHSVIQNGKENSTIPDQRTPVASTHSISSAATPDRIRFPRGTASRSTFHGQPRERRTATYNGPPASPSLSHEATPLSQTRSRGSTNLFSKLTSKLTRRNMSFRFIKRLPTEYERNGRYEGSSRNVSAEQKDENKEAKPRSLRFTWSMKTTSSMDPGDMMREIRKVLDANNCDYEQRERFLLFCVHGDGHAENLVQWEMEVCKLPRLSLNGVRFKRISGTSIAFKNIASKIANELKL
UniProt Q99661, sequence (Q99661 whole entry, looked up): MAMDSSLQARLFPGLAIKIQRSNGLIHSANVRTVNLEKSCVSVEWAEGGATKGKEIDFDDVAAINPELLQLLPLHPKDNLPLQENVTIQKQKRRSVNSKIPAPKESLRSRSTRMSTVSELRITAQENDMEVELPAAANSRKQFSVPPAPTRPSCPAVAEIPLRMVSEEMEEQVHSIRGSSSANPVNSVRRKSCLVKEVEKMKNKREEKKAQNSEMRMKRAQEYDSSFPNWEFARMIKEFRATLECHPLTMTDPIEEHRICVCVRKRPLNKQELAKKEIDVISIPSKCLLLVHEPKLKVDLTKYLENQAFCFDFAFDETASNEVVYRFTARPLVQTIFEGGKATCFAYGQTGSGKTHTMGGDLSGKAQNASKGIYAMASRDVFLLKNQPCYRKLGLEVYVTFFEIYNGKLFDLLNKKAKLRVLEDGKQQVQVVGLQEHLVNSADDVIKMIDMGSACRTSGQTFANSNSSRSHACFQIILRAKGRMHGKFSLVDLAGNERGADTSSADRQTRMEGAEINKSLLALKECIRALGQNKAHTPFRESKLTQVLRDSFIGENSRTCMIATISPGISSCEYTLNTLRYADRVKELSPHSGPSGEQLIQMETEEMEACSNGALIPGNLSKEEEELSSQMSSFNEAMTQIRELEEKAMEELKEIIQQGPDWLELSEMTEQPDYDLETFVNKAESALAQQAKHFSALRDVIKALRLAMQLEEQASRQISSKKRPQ
UniProt P49137, sequence (P49137 whole entry, looked up): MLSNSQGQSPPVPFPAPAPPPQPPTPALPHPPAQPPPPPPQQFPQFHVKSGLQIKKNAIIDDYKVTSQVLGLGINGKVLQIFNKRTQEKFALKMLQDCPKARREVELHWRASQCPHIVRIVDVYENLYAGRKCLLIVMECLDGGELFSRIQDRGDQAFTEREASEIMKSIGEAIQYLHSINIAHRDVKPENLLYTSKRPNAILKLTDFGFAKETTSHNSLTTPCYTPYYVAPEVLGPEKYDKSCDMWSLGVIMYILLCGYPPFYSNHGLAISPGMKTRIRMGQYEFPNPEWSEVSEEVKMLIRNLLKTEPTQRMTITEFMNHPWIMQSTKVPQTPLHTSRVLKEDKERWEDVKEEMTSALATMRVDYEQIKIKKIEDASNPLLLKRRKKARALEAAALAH
UniProt Q86V48, sequence (Q86V48 whole entry, looked up): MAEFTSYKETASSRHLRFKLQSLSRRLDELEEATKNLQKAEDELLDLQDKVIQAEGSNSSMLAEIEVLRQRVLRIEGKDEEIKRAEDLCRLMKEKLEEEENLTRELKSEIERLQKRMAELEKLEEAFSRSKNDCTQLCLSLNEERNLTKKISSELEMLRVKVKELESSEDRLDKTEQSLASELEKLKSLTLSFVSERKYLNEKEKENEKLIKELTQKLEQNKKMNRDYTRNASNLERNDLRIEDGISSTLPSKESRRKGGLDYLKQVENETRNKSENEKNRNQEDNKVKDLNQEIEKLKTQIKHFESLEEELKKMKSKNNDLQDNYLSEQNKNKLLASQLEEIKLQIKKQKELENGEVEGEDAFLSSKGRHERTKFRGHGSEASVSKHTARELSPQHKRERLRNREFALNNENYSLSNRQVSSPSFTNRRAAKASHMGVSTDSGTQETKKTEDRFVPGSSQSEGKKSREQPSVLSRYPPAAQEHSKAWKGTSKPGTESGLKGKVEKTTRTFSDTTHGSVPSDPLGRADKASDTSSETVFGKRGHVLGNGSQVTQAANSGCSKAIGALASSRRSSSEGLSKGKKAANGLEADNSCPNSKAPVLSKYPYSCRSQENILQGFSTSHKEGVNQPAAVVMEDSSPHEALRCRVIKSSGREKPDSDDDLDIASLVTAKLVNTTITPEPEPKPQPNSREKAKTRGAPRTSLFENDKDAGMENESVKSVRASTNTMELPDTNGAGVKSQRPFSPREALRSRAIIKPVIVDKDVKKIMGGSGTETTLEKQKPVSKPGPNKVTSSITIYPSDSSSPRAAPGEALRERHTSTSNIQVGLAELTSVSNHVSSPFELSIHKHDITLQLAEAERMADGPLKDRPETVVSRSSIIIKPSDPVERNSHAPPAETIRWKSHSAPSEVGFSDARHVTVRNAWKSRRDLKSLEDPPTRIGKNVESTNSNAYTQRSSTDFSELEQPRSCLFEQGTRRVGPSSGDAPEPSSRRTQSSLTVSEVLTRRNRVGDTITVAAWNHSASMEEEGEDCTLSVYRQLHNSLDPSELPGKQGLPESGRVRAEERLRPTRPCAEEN
UniProt P46734, sequence (P46734 whole entry, looked up): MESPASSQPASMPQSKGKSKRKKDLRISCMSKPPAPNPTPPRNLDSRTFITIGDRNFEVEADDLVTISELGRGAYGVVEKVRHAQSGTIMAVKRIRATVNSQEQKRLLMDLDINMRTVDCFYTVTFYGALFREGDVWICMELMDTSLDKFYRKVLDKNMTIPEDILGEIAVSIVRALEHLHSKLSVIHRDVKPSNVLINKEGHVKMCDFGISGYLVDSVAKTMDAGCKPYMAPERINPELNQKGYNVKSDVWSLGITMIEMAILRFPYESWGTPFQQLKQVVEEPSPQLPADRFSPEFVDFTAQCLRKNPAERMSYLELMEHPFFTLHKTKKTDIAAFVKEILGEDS
UniProt O95777, sequence (O95777 whole entry, looked up): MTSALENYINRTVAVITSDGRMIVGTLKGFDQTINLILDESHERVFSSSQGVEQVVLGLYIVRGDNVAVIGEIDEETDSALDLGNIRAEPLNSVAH

Target	log2 fold change (ibrutinib)	log2 fold change [1]	log2 fold change (ralimetinib)	log2 fold change [2]	log2 fold change [3]	log2 fold change [4]	log2 fold change [5]	log2 fold change [6]	log2 fold change [7]	log2 fold change [8]	log2 fold change (vemurafenib)	log2 fold change [9]	log2 fold change (barasertib)	log2 fold change [10]	log2 fold change (volasertib)	log2 fold change [11]	log2 fold change [12]	log2 fold change [13]	log2 fold change (saracatinib)	log2 fold change (sotrastaurin)
MRPL46 (UniProt Q9H2W6)	-0.101	0.018	0.048	0.026	-0.064	-0.002	0.005	-0.002	0.026	0.021	0.058	-0.001	-0.015	0.115	0.044	0.064	0.523 (active)	-0.029	0.024	0.032
MAP2K1 (UniProt Q02750)	0.204	0.519 (active)	-0.021	0.075	0	-0.024	-0.04	0.007	-0.012	-0.004	0.056	0.194	0.022	-0.043	-0.051	-0.057	0.281	-0.041	0.032	0.015
LAS1L (UniProt Q9Y4W2)	-0.016	0.017	0.043	-0.017	0.042	0.035	-0.061	-0.006	0.037	0.035	-0.027	0.007	-0.003	-0.051	-0.069	0.009	-0.055	0.099	-0.031	0.049
MAP4K4 isoform 3 (UniProt O95819)	-0.052	-0.021	-0.065	-0.002	0.046	0.067	-0.042	-0.022	0.062	-0.056	-0.185	-0.119	-0.029	-0.071	0.011	-0.011	0.169	-0.158	0.082	
MAPKAPK2 (UniProt P49137)	0.05	0.385 (active)	-0.011	0.016	-0.046	0.003	0.002	-0.056	0.026	0	0.011	-0.043	0	-0.015	-0.032	0.009	-0.032	0.002	-0.037	-0.015
KIF2C (UniProt Q99661)	0.004	0.014	0.048	0.025	-0.014	-0.005	-0.004	0.004	0.039	0.016	0.01	0.004	0.008	-0.058	-0.023	0.016	0.006	-0.015	-0.015	0.02
KLHL36 (UniProt Q8N4N3)	0.002	-0.047	0.092	-0.028	0.053	-0.008	-0.085	-0.005	-0.098	-0.003	0.024	0.106	-0.088	0.077	-0.127	0.1	-0.006	-0.048	-0.031	0.099
MARK3 (UniProt P27448)	0.03	-0.081	0.028	-0.016	0.041	0.005	-0.009	0.075	0.016	0	-0.003	0.036	-0.001	0.038	0.042	0.005	-0.114	-0.237	-0.015	-0.228
KIF21A isoform 5 (UniProt Q7Z4S6)	0.027	-0.002	0.015	0	0.002	0.034	-0.031	0.025	0.014	0.024	0.03	0.041	0.005	-0.038	-0.026	-0.025	0.165	-0.101	0.037	0.017
LZTR1 (UniProt Q8N653)	-0.074	-0.441	-0.023	0.102	0.009	0.048	-0.014	-0.001	0.113	0.041	0.026	-0.118	0.081	0.002	-0.125	-0.012	0	-0.047	-0.031	0.065
LSM8 (UniProt O95777)	0.051	0.012	0.055	-0.021	-0.02	-0.01	-0.011	0.03	-0.007	0.005	-0.054	0.018	0.355	-0.019	0.027	0	-0.058	0.052	-0.005	-0.017
MAP2K3 isoform 3 (UniProt P46734)	-0.041	0.095	0.012	-0.008	-0.15	0.019	-0.095	0.021	0.123	0.114	0.065	-0.042	0.032	-0.125	0.07	-0.063	0.191	0.04	0.113	-0.008
MLST8 (UniProt Q9BVC4)	0	0.011	-0.038	0.021	0.063	-0.042	-0.021	-0.003	0.044	0.023	0.025	0.029	0.074	0.026	-0.009	0.023	-0.03	0.012	0.075	-0.045
LUZP1 (UniProt Q86V48)	0.002	-0.002	0.003	-0.012	0.016	-0.006	0.012	0.011	-0.002	0.017	0.037	0.003	0.013	0.086	-0.015	0.012	0.108	0.014	-0.024	-0.01
METTL7A (UniProt Q9H8H3)	0.113	-0.055	0.036	-0.025	0.017	0.016	-0.055	0.068	-0.033	-0.035	-0.08	0.056	-0.123	-0.022	0.226	-0.018	0.014	0.081	-0.028	-0.028
MAP4 (UniProt E7EVA0)	0.001	-0.009	-0.038	-0.185	0.036	-0.058	0.008	0.131	0.005	-0.027	-0.019	0.01	0.04	0.125	-0.021	-0.141	-0.024	0.029	0.024	-0.008
